Data reported in PubChem BioAssay (Tox21).
Records with an inconclusive call do not appear. Activity calls are given as the source filed them. Calls follow the shape of the dose curve; as a rule, active = well fitted activation curve with a large enough effect in the repeat runs; inconclusive = weak or mixed curves; inactive = no such curve, though single readings can be large or run the other way.

Molecular target: Nuclear receptor subfamily 1 group I member 2 (Homo sapiens) (UniProt O75469)
Experiment: Human pregnane X receptor (PXR) small molecule agonists, qHTS assay (AID 1346982); also: nearly all actives have a fitted effect of over 35% in size
Conditions: PXR-Luc HepG2, CYP3A4 luciferase reporter, 24 h; series mostly up to 92.4 µM; activation: at the top concentration
Description: National Center for Advancing Translational Sciences [NCATS]
NIH Chemical Genomics Center [NCGC]
U.S. Environmental Protection Agency [EPA]
National Institutes of Environmental Health Sciences [NIEHS]
National Toxicology Program [NTP]
The human pregnane X receptor (hPXR) regulates the expression of several drug metabolizing enzymes and induction of these proteins is a major mechanism for developing drug resistance in cancer. One such key enzyme catalyzing the drug metabolism is cytochrome P450 3A4 (CYP3A4). Changes in CYP3A4 expression affect drug metabolism, thereby reducing the therapeutic efficacy and altering toxicological response to a drug and which finally causes adverse drug interaction. To screen Tox21 libraries for compounds that activate hPXR-mediated CYP3A4 gene expression, PXR-Luc HepG2 cells were used.
PXR-Luc HepG2 cells were dispensed at 2,000 per well in 5uL of assay medium containing 5% charcoal-stripped FBS into white solid bottom 1536-well plates (Corning Life Sciences, Corning, NY) using a Multidrop Combi (Thermo Scientific, Waltham, MA) dispenser. The assay plates were incubated at 37 C and 5% CO2 for 5hr, and then 23nL of compounds dissolved in DMSO and positive control were transferred using a Pintool station (Wako, San Diego, CA). The assay plates were incubated at 37C and 5% CO2 for 24hr. For luciferase read, 4uL of ONE-Glo reagent (Promega Corporation, Madison, WI) was added to each well of the assay plates using Flying Reagent Dispenser (FRD, Aurora Discovery, San Diego, CA) and incubated the assay plates at room temperature for 30min. The luminescence signal was quantified using a ViewLux plate reader (Perkin Elmer, Shelton, CT).
% is scaled to controls: 0 for no effect and ±100 for the full control effect; potency is read from the fitted curve at half-maximal effect.

Nuclear receptor subfamily 1 group I member 2 (Homo sapiens), sequence (O75469 whole entry, looked up): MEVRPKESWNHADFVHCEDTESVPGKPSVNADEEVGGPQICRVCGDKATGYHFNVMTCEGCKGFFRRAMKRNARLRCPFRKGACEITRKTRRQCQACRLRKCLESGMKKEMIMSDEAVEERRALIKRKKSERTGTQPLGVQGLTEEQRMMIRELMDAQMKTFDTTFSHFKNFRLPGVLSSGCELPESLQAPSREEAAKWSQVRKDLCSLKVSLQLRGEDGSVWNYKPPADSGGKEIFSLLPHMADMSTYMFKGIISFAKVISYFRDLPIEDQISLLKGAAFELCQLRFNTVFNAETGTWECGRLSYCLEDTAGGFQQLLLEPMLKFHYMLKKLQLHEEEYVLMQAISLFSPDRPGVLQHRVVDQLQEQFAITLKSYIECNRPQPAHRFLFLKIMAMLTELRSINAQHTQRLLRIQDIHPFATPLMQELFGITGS

Row | Structure (SMILES) | activation | Potency
1 | COC(=O)c1ccccc1OC | 16.9% (inactive) | 
2 | Cc1cccc(C(=O)O)c1O | 3.24% [at 42.5 µM] (inactive) | 
3 | Fc1ccc(C(c2ccc(F)cc2)N2CCNCC2)cc1 | 9.52% [at 42.5 µM] (inactive) | 
4 | Nc1nc(N)nc(-c2cc(Cl)ccc2Cl)n1 | 5.47% [at 42.5 µM] (inactive) | 
5 | CCCCOC(=O)CO | 4.24% (inactive) | 
6 | C#C[C@]1(OC(C)=O)CC[C@H]2[C@@H]3CCC4=C[C@@H](OC(C)=O)CC[C@@H]4[C@H]3CC[C@@]21C |  | 29.8 µM (active)
7 | OC1CCCc2ccccc21 (stereo not given) | 15% (inactive) | 
8 | c1ccc(SSc2ccccc2)cc1 |  | 27.5 µM (active)
9 | CC(C)(C)c1ccc(C(O)CCCN2CCC(C(O)(c3ccccc3)c3ccccc3)CC2)cc1 (stereo not given) | 1.22% [at 42.5 µM] (inactive) | 
10 | Cc1c(N)cccc1C(F)(F)F | -4.8% [at 42.5 µM] (inactive) | 
11 | C=Cc1cccc(C)c1 | -3.11% (inactive) | 
12 | CCCCCCOC(=O)C(C)CC (stereo not given) | 6.75% (inactive) | 
13 | CCCCC(CC)CN1CN(CC(CC)CCCC)CC(C)(N)C1 (stereo not given) |  | 21.1 µM (active)
14 | CN1CCN(Cc2cc(-c3ccc4[nH]c(=O)oc4c3)co2)[C@@H](c2ccc(F)cc2)C1 |  | 10.5 µM (active)
15 | C=CC(=O)Nc1cc2c(Nc3ccc(F)c(Cl)c3)ncnc2cc1OCCCN1CCOCC1 |  | 10.6 µM (active)
16 | O=C(Nc1ccc2c(O)c(N=Nc3ccc(N=Nc4ccc(S(=O)(=O)O)cc4)cc3)c(S(=O)(=O)O)cc2c1)c1ccccc1 | -8.44% (inactive) | 
17 | CC(C)=CCNc1ncnc2c1ncn2[C@@H]1O[C@H](CO)[C@@H](O)[C@H]1O |  | 9.44 µM (active)
18 | CC(C)NC[C@@H](O)COc1ccc(CC(N)=O)cc1 | -0.247% [at 42.5 µM] (inactive) | 
19 | CCC(C)(CCC(C)C)C(=O)[O][Sn]([CH3])([CH3])[O]C(=O)C(C)(CC)CCC(C)C (stereo not given) | 15.1% (inactive) | 
20 | CC(CO)Oc1ccccc1 (stereo not given) | -4.88% (inactive) | 

Row | Structure (SMILES) | activation | Potency
21 | O=C(c1ccc(O)c(O)c1)c1ccc(O)cc1O |  | 54.4 µM (active)
22 | CC[N+](CC)(CC)CCOc1ccc(/C=C/c2ccccc2)cc1 | -2.11% [at 42.5 µM] (inactive) | 
23 | c1ccc(C(O[C@@H]2CCCN(CCc3ccc4c(c3)OCO4)C2)c2ccccc2)cc1 | 2.69% (inactive) | 
24 | O=C(O)c1cccc(C(F)(F)F)c1 | 10.2% (inactive) | 
25 | CC(C(=O)O)c1ccc2c(c1)[nH]c1ccc(Cl)cc12 (stereo not given) | 8.25% [at 42.5 µM] (inactive) | 
26 | CCCCOC(=O)CC | 7.33% (inactive) | 
27 | O=C(/C=C/c1ccc(O)c(O)c1)O[C@@H](C(=O)O)[C@@H](OC(=O)/C=C/c1ccc(O)c(O)c1)C(=O)O | 9.98% (inactive) | 
28 | O=S(=O)(O)c1ccc(Nc2nc(Nc3ccc(/C=C/c4ccc(Nc5nc(Nc6ccc(S(=O)(=O)O)cc6)nc(N(CCO)CCO)n5)cc4S(=O)(=O)O)c(S(=O)(=O)O)c3)nc(N(CCO)CCO)n2)cc1 | -1.97% [at 42.5 µM] (inactive) | 
29 | O=C(O)Cc1ccc2c(c1)C(=O)c1ccccc1CO2 | 14.9% [at 42.5 µM] (inactive) | 
30 | O=C(O)c1cc(N=Nc2ccc([N+](=O)[O-])cc2)ccc1O |  | 0.301 µM (active)
31 | O=C(O)c1ccc2cc(C(=O)O)ccc2c1 | 6.94% (inactive) | 
32 | CCCc1ccc(OCC(=O)N2CCN(C(=O)COc3ccc(CCC)cc3OC)CC2)c(OC)c1 |  | 4.22 µM (active)
33 | COc1ccc2cc1Oc1ccc(cc1)C[C@H]1c3c(cc4c(c3Oc3cc5c(cc3OC)CCN(C)[C@@H]5C2)OCO4)CCN1C |  | 9.44 µM (active)
34 | CCCCCC/C=C\CCCCCCCC(=O)O | -9.79% (inactive) | 
35 | CC(C)(C)CC(C)(C)c1ccc(Nc2ccc(C(C)(C)CC(C)(C)C)cc2)cc1 | 4.4% [at 8.39 µM] (inactive) | 
36 | CCO[Si](OCC)(OCC)OCC | -4.39% (inactive) | 
37 | Nc1nc2c(ncn2COCCO)c(=O)[nH]1 | -1.31% [at 42.5 µM] (inactive) | 
38 | O=C(O)c1cc(O)c2ccccc2c1O |  | 1.93 µM (active)
39 | COC(=O)C1=C(C)NC(C)=C(C(=O)OCCN2CCN(C(c3ccccc3)c3ccccc3)CC2)C1c1cccc([N+](=O)[O-])c1 (stereo not given) | 16.9% [at 42.5 µM] (inactive) | 
40 | COc1cc2nc(N3CCN(C(=O)c4ccco4)CC3)nc(N)c2cc1OC | 6.3% [at 19 µM] (inactive) | 
